Screening data (PubChem BioAssay)
mHTT CaM bind: disrupts binding of mutant huntingtin to calmodulin. inhibition, % at 15 µM. AID 1671202. P42858. AlphaScreen His-mHTT/GST-CaM binding, luminescence. hit rate 3.6% among 190,000;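 further: 0% = both proteins with DMSO and 100% = one protein alone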
Pf apPOL inh: Pf-apPOL DNA polymerase inhibition. AID 1794808. inhibition, % at 10 µM. hit rate 0.25% among 210,000. Recombinant Pf-apPOL, molecular beacon fluorescence, 1.5 h
Starred values were filed as active, the others as inactive. The full list was thinned out, with hits kept by preference. No stated cut-off is given here; in the data, active means inhibition above about 50%; inactive means the rest.

`CCNS(=O)(=O)C1CON(C)C1c1cccc(Cl)c1Cl` (centres undefined) gave mHTT CaM bind -2 and Pf apPOL inh -5.
Nc1ccc(C2Nc3ccccc3C3C=CCC32)cc1 (centres undefined) was read as mHTT CaM bind 85* and Pf apPOL inh -11.
O=C(NCc1ccc2c(c1)OCO2)c1cc2n(n1)CCCC2 was read as mHTT CaM bind 2 and Pf apPOL inh 2.
`COc1cc(/C=C2\C(=O)ON=C2C)cc(Br)c1OCc1ccc(C)cc1` gave mHTT CaM bind 70* and Pf apPOL inh 14.
CCCCCC(O)(CCCCC)C(=O)Nc1ccccn1 was read as mHTT CaM bind -41 and Pf apPOL inh -3.
`COc1ccc(CCNS(=O)(=O)c2ccc3[nH]c4c(c3c2)CCCC4)cc1OC` gave mHTT CaM bind 47 and Pf apPOL inh -4.
`Cc1ccc(CCNC(=O)c2cc3n(n2)CCCN(Cc2cccc(C)c2)C3=O)cc1` gave mHTT CaM bind 1 and Pf apPOL inh -8.
Screening Cc1ccc(-c2nnc(N3CCC(C(=O)NCc4ccc(F)cc4Cl)CC3)o2)cc1 returned mHTT CaM bind 10 and Pf apPOL inh -4.
O=C(NCc1ccccc1Cl)C1CCN(c2nccn3nc(-c4ccccc4)cc23)CC1 was read as mHTT CaM bind 2 and Pf apPOL inh 1.
Cn1nc(C(=O)NCc2ccc(F)cc2)c2c1CCN(C(=O)c1ccc(F)cc1)C2 was read as mHTT CaM bind -6 and Pf apPOL inh -4.
CC(CC(F)(F)F)C(=O)NC1CCc2[nH]c3ccc(Br)cc3c2C1 (centres undefined) was read as mHTT CaM bind 34 and Pf apPOL inh -3.
For CC(=O)Nc1ccc(NC2=C(N3CCCCC3)C(=O)c3ccccc3C2=O)cc1 the results were mHTT CaM bind 12 and Pf apPOL inh -1.
Screening Cc1ccc(O)c(C2=NCCNC(C(F)(F)C(F)F)=C2)c1 returned mHTT CaM bind 7 and Pf apPOL inh 59*.
`CCC(=O)N(C)CC(=O)N1N=C(c2cccs2)CC1c1ccc(F)cc1` (centres undefined) gave mHTT CaM bind 12 and Pf apPOL inh 0.
`Cc1cccc(OCC(=O)Nc2cc(Cl)ccc2C)c1` gave mHTT CaM bind -14 and Pf apPOL inh 2.
Screening COc1cc(OC)cc(C2=Cc3ccccc3C(CC(=O)c3ccco3)N2c2ccc(-c3ccc(C(N)=O)cc3)cc2)c1 (centres undefined) returned mHTT CaM bind 100* and Pf apPOL inh 2.
COc1ccc(CC(=O)N2CCc3cn(C)c4cccc(c34)C2)cc1 was read as mHTT CaM bind 57* and Pf apPOL inh -2.
For CC(C)Cc1ccc(C(C)C(=O)ON=C(N)c2ccc(Cl)cc2)cc1 (centres undefined) the results were Pf apPOL inh 2.
Screening Cc1ccc(S(=O)(=O)N=C2C=C(N3CCOCC3)C(=O)c3ccccc32)cc1 returned mHTT CaM bind 84* and Pf apPOL inh 1.
`O=C(NC(Nc1cccc(Cl)c1)C(Cl)(Cl)Cl)c1cccc([N+](=O)[O-])c1` (centres undefined) gave mHTT CaM bind 95* and Pf apPOL inh 3.
`COc1ccc(-c2c(C)[nH]n3c(=O)cc(-c4ccc([N+](=O)[O-])cc4)nc23)cc1` gave mHTT CaM bind 53* and Pf apPOL inh -3.
Screening COc1cccc(CNC(=O)N2CCCC2c2c(C)noc2C)c1 (centres undefined) returned mHTT CaM bind -5 and Pf apPOL inh 0.
O=c1[nH]c2ccccc2nc1C=C(O)c1ccco1 was read as mHTT CaM bind -4 and Pf apPOL inh -8.
Screening O=C(Nc1ccccc1F)c1sc2cc(Br)ccc2c1Cl returned mHTT CaM bind -5 and Pf apPOL inh -2.
For COc1ccc(C2C(C#N)=C(N)Oc3n[nH]c(-c4ccccn4)c32)c(OC)c1OC (centres undefined) the results were mHTT CaM bind 34 and Pf apPOL inh -3.
Screening c1ccc(-c2noc(Cn3ccnc3)n2)cc1 returned mHTT CaM bind 3 and Pf apPOL inh -11.
For CCN(CC)c1ccc(C2NN=C(Cc3ccccc3)S2)cc1 (centres undefined) the results were mHTT CaM bind 85* and Pf apPOL inh -14.
`CCc1[nH]nc2c1C(c1ccccc1[N+](=O)[O-])C(C#N)=C(N)O2` (centres undefined) gave mHTT CaM bind 11 and Pf apPOL inh 9.
Screening O=C(CCN1C(=O)c2ccccc2S1(=O)=O)NCc1cccs1 returned mHTT CaM bind -12 and Pf apPOL inh 6.
Screening N=C1S/C(=C\c2ccc(-c3ccc(F)c(Cl)c3)o2)C(=O)N1c1nccs1 returned mHTT CaM bind 15 and Pf apPOL inh 1.
For O=c1c2ccccc2nc(SCc2cc(=O)n3ccccc3n2)n1C1CCCC1 the results were mHTT CaM bind -5 and Pf apPOL inh -2.
Screening COc1ccc(CNC(=O)C2CCc3sc(C(=O)N4CCCCC4)cc3C2)cc1 (centres undefined) returned mHTT CaM bind 10 and Pf apPOL inh -3.
Cc1cc(C)cc(OCC(=O)Nc2ccc(N(C)C)cc2)c1 was read as mHTT CaM bind 47 and Pf apPOL inh 2.
CC(C)CCNC(=O)c1n[nH]c2c1CN(C(=O)c1ccccc1Cl)CC2 was read as mHTT CaM bind -1 and Pf apPOL inh -4.
CCCCC[C@H](C)N1C[C@H](COCc2ccccc2)Oc2cc(N3CC[C@H](O)C3)ccc2S1(=O)=O was read as mHTT CaM bind 96* and Pf apPOL inh -13.
